Laboratory results as given in the supplement of paper PMC10849652.
Targets with a hit are over-represented here; the source holds about 7,900 in all. About 0.6% of all pairs of compound and target were hits. Unmarked numbers belong to inactive results.

These targets were tested with C1CN(CCC1(CC2=CC=C(C=C2)Cl)N)C3=NC=NC4=C3C=CN4 (assay: log2 fold change, soluble protein after heating vs DMSO (PISA); higher = thermal stabilisation; K562 cells, 10 uM, 30 min; active = over 0.2 and 3.5 SD of the protein, either way, in both replicates (recomputed)).
In short: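 Thermal stability values are relative to control samples and come from duplicates. They are expressed as log2 fold changes. For measurement, K562 cells (2×10^6 cells/mL) received 10 μM compound for 30 min, and aliquots were heated for 3 min over 48°C-58°C, pooled, and extracted at 4°C in PBS with 0.5% NP-40. Soluble protein, the supernatant after 21,000xg for 90 min, was quantified by TMTpro 16plex LC-MS/MS with equalised channel sums.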

Chain of UniProt Q86UV5 (Q86UV5 whole entry, looked up): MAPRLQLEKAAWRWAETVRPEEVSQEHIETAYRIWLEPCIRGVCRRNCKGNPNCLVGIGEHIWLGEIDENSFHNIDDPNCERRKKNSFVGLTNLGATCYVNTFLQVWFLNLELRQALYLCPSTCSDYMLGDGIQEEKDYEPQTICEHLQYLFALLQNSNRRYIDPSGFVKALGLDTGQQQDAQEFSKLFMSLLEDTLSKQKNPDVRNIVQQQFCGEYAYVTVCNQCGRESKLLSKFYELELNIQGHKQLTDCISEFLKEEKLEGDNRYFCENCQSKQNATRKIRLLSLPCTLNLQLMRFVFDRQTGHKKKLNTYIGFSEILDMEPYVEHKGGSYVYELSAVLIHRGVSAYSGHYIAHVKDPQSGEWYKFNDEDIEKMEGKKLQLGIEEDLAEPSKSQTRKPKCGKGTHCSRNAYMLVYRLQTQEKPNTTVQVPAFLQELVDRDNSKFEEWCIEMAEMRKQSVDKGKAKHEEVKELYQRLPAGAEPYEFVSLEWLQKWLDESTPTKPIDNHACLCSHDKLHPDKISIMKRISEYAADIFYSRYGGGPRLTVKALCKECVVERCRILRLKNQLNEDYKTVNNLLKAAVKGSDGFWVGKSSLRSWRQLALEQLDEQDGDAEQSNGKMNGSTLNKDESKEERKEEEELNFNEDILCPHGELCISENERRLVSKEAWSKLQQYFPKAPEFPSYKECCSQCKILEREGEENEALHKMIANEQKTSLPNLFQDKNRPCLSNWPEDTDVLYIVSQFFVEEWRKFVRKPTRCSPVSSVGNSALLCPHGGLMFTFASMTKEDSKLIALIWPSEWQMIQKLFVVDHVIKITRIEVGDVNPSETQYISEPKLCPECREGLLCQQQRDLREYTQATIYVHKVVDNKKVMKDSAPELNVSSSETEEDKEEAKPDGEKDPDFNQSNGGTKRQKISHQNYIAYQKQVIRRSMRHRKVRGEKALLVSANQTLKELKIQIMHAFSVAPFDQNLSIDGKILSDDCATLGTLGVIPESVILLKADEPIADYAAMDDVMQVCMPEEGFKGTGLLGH
Chain of UniProt Q86XT9 (Q86XT9 whole entry, looked up): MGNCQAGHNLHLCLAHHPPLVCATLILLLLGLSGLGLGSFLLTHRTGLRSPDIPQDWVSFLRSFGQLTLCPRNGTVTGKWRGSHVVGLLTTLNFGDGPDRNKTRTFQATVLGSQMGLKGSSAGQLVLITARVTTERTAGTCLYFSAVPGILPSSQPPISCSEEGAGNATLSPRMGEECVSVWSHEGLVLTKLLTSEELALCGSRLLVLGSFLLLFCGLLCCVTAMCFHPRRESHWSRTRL
Chain of UniProt Q92890 (Q92890 whole entry, looked up): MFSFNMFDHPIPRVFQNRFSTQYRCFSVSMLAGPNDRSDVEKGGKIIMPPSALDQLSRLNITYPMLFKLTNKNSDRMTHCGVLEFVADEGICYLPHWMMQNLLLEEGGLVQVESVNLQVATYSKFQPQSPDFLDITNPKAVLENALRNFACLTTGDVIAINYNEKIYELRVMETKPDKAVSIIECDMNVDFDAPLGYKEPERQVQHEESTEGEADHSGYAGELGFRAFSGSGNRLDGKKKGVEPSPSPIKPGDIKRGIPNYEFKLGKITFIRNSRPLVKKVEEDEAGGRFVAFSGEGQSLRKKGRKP
Chain of UniProt Q8N2K1 (Q8N2K1 whole entry, looked up): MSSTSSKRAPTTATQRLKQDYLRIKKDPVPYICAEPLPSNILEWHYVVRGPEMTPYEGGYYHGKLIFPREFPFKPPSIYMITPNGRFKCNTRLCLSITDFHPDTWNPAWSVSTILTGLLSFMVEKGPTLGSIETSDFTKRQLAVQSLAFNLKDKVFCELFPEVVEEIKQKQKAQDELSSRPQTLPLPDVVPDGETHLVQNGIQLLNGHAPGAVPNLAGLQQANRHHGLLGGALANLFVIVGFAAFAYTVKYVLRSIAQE
Chain of UniProt P12956 (P12956 whole entry, looked up): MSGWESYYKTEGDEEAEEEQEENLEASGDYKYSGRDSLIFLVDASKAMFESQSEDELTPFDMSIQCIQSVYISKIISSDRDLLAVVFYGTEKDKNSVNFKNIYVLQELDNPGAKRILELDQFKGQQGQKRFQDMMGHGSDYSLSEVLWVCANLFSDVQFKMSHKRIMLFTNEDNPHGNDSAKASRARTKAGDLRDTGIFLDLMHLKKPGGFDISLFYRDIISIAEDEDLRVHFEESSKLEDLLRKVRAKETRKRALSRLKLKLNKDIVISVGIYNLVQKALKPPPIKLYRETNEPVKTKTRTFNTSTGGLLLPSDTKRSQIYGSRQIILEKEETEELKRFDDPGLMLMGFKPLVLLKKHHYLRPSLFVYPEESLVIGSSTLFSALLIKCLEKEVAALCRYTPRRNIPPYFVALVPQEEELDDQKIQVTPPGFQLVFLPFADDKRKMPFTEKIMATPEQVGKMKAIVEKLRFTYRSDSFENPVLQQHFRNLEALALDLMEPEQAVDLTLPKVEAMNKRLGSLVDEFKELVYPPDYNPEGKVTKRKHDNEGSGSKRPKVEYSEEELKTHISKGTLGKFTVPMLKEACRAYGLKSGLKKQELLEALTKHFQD
Chain of UniProt Q9Y385 (Q9Y385 whole entry, looked up): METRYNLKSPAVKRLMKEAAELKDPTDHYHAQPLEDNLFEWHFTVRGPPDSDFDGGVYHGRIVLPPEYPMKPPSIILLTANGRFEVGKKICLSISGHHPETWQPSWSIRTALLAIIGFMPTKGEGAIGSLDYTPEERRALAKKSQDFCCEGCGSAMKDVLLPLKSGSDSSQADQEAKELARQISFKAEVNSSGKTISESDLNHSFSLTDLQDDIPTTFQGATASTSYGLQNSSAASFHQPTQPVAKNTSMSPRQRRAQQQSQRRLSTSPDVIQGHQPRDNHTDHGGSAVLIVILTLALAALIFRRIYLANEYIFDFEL
Chain of UniProt P49815 (P49815 whole entry, looked up): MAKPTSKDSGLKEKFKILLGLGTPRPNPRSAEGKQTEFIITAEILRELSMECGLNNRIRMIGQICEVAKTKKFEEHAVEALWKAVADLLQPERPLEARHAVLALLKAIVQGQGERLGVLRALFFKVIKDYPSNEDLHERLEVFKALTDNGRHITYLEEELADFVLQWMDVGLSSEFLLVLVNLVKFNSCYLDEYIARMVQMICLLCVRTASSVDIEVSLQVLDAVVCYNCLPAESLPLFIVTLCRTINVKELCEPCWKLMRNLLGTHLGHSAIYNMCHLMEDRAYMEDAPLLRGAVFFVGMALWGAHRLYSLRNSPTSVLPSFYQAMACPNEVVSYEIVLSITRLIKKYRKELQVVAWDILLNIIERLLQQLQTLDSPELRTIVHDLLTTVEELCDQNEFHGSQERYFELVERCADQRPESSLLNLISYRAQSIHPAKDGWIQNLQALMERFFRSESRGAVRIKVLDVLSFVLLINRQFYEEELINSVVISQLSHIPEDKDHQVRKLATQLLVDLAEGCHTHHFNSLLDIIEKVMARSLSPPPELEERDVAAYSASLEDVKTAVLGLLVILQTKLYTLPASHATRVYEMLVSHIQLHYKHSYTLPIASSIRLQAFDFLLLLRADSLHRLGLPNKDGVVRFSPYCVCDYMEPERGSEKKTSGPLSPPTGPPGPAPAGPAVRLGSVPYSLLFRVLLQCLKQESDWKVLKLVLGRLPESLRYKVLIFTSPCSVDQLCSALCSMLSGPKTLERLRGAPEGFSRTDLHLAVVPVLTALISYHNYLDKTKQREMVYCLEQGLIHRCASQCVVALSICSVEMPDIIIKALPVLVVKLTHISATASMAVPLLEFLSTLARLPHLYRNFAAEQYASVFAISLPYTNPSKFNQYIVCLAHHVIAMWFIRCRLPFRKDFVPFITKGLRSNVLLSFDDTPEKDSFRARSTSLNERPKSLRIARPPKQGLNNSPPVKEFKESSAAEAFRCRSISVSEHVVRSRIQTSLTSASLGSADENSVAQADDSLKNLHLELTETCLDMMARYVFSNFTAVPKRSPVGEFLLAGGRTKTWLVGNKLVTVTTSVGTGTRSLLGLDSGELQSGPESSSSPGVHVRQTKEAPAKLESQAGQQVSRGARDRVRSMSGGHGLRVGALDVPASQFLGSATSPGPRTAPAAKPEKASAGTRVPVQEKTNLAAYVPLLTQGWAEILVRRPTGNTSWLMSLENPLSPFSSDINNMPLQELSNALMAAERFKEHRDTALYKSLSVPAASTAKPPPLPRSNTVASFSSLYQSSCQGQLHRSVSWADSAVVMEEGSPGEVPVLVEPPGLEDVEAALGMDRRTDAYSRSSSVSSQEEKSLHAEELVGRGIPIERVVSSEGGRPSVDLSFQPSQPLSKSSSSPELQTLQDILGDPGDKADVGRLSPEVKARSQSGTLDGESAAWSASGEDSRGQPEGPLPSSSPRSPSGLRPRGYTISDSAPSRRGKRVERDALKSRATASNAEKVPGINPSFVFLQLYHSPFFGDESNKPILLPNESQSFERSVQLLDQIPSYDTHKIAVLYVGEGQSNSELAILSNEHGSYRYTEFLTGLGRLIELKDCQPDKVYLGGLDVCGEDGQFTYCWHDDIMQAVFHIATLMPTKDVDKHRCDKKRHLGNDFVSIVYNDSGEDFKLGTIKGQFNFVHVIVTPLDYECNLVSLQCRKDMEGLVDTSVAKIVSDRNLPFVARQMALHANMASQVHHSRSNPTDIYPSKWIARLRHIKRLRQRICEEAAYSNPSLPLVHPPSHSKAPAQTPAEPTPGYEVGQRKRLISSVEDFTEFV
Chain of UniProt A5PLN9 (A5PLN9 whole entry, looked up): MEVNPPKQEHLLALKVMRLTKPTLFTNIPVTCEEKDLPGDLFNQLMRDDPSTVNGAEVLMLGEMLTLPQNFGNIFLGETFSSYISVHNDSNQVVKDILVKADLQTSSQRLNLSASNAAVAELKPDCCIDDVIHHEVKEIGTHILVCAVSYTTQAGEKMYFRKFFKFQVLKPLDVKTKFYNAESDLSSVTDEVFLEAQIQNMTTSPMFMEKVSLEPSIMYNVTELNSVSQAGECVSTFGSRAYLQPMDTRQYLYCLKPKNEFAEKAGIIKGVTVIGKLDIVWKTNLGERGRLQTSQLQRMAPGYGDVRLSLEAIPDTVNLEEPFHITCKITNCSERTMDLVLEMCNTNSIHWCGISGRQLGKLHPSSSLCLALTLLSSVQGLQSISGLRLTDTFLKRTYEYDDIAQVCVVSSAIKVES

TMEM219 (UniProt Q86XT9) and TRAPPC13 isoform 5 (UniProt A5PLN9) are within 0.2 log units of each other in log2 fold change: 0.016 for the first, 0.009 for the second.

TUBA4A (UniProt P68366) and XPOT (UniProt O43592) are within 0.2 log units of each other in log2 fold change: 0.075 for the first, -0.088 for the second.

XIAP (UniProt P98170) and XRCC1 (UniProt P18887) are within 0.2 log units of each other in log2 fold change: 0.065 for the first, 0.117 for the second.

USP7 (UniProt Q93009) and WASHC2C, A0A096LPC5 are within 0.2 log units of each other in log2 fold change: -0.003 for the first, 0.08 for the second.

TMEM9B (UniProt Q9NQ34) and TP53BP1 isoform 2 (UniProt Q12888) are within 0.2 log units of each other in log2 fold change: 0.042 for the first, -0.077 for the second.

UFD1 isoform 1 (UniProt Q92890) and USP14 (UniProt P54578) are within 0.2 log units of each other in log2 fold change: 0.024 for the first, -0.001 for the second.

WDR62 isoform 4 (UniProt O43379) and TMEM106B (UniProt Q9NUM4) are within 0.2 log units of each other in log2 fold change: 0.014 for the first, 0.15 for the second.

WDR7 (UniProt Q9Y4E6) and USO1 isoform 2 (UniProt O60763) are within 0.2 log units of each other in log2 fold change: -0.02 for the first, -0.014 for the second.

TMEM161A (UniProt Q9NX61) and TMEM164 (UniProt Q5U3C3) are within 0.2 log units of each other in log2 fold change: 0.054 for the first, 0.021 for the second.

UBE2J2 isoform 3 (UniProt Q8N2K1) and XPO1 (UniProt O14980) are within 0.2 log units of each other in log2 fold change: -0.015 for the first, -0.027 for the second.

VAMP7 (UniProt P51809) and VTA1 (UniProt Q9NP79) are within 0.2 log units of each other in log2 fold change: 0.03 for the first, -0.024 for the second.

TRAPPC3 (UniProt O43617) and UBE2J1 (UniProt Q9Y385) are within 0.2 log units of each other in log2 fold change: -0.077 for the first, 0.012 for the second.

TMEM223 (UniProt A0PJW6) and XRCC6 (UniProt P12956) are within 0.2 log units of each other in log2 fold change: -0.038 for the first, -0.025 for the second.

UBE4B isoform 4 (UniProt O95155) and USP48 isoform 8 (UniProt Q86UV5) are within 0.2 log units of each other in log2 fold change: -0.025 for the first, -0.029 for the second.

WNK1 isoform 7 (UniProt Q9H4A3) and TRIM28 (UniProt Q13263) are within 0.2 log units of each other in log2 fold change: -0.02 for the first, -0.026 for the second.

Compared with WEE1 (UniProt P30291), TSC2 (UniProt P49815) is higher in log2 fold change: -0.239 for the first, 0.199 for the second.

UFM1 isoform 2 (UniProt P61960) and UPF3B (UniProt Q9BZI7) are within 0.2 log units of each other in log2 fold change: 0.004 for the first, -0.097 for the second.

With UBLCP1 (UniProt Q8WVY7) the log2 fold change was -0.262 (active).
